Only some compounds are listed: those with a hit (about 10% of all), similar ones and a draw of the others.
HP1b chromo inh: blocks HP1-beta chromodomain binding to methylated histone tails; AlphaScreen HP1-beta / biotin-H3K9me3 peptide binding; 390,000 tested, 0.56% active; Potency, µM (highest dose often 114 µM), inactives show at the top dose activity change, negative = inhibition, hits mostly inhibitors; AID 540317; P83916; further: potency means the concentration at half of the fitted maximal effect; nearly all actives have a fitted effect of over 70% in size
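Compound inhibition of the preformed complex between 50 nM HP1-beta and 50 nM biotinylated H3K9me3 peptide was read by AlphaScreen. Buffer was PBS pH 7.4 with 0.01% Tween-20. Incubations ran 30 min at room temperature, with 10 ug/mL donor/acceptor beads.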
G9a block: inhibitors of human histone lysine methyltransferase G9a. Q96KQ7. G9a H3K9 monomethylation, AlphaScreen, 2 h. Potency, µM (titrated, usually from 102 µM), without a hit: at the highest dose activity, negative = inhibition, usual class: inhibitors. 350,000 tested, 8.8% active; further: potency means the concentration at half of the fitted maximal effect; on the % scale 0 is the no-effect control and ±100 the full control effect; nearly all actives have a fitted effect of over 75% in size
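Methyltransferase reactions run at room temperature for 2 h (20 nM enzyme, 500 nM biotin-H3K9 peptide, 20 uM SAM) after a 15 min compound preincubation; product detected by AlphaScreen beads and anti-H3K9me1 antibody.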
JMJD2A Tudor: inhibitors of human JMJD2A Tudor domain; Potency, µM (doses to about 114 µM), for inactives: top-dose activity change, negative = inhibition, usual class: inhibitors; O75164; AlphaScreen JMJD2A-Tudor / H3K4me3 peptide binding; 390,000 tested, 4.4% active; further: potency means the concentration at half of the fitted maximal effect; on the % scale 0 is the no-effect control and ±100 the full control effect; nearly all actives have a fitted effect of over 50% in size
CtBP-E1A blk: inhibitors of CtBP/E1A interaction. AlphaScreen GST-E1A/His-CtBP binding, 1536-well; hits give low values. activity change, % (concentration not given with the values). 340,000 tested, 0.49% active; in the data active means activity change below about -65%; inconclusive means mostly about -30% to -63%; further: on the % scale 0 is the no-effect control and ±100 the full control effect
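Homogeneous bead-based format: GST-tagged E1A captured on glutathione donor beads, His-tagged CtBP on nickel acceptor beads; compounds precede bead addition by 2 h at 37 °C.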
BAZ2B inh: BAZ2B (human) inhibition | AlphaScreen BAZ2B-H3K14Ac peptide displacement | Potency, µM (titrated, usually from 114 µM), for inactives: top-dose activity change, negative = inhibition, most hits filed as inhibitors | 360,000 tested, 4.4% active | AID 504333; further: potency means the concentration at half of the fitted maximal effect; on the % scale 0 is the no-effect control and ±100 the full control effect; nearly all actives have a fitted effect of over 60% in size
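AlphaScreen displacement of biotin-H3(5-23)K14Ac peptide (50 nM final) from BAZ2B (50 nM final) in PBS pH 7.4, 0.01% Tween-20; complex preformed 30 min RT, then compounds (top 110 uM) 30 min RT, beads 20 min dark.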
Six1-Eya2 blk: inhibitors of human Six1/Eya2 interaction | Q15475+O00167 | AlphaScreen GST-Six1/His-Eya2 binding, biochemical; hits give low values | activity change, % (test concentration not listed) | 360,000 tested, 0.56% active; in the data active means activity change below about -65%; inconclusive means mostly about -30% to -63%; further: on the % scale 0 is the no-effect control and ±100 the full control effect
Target sequence (O00167 whole entry, looked up): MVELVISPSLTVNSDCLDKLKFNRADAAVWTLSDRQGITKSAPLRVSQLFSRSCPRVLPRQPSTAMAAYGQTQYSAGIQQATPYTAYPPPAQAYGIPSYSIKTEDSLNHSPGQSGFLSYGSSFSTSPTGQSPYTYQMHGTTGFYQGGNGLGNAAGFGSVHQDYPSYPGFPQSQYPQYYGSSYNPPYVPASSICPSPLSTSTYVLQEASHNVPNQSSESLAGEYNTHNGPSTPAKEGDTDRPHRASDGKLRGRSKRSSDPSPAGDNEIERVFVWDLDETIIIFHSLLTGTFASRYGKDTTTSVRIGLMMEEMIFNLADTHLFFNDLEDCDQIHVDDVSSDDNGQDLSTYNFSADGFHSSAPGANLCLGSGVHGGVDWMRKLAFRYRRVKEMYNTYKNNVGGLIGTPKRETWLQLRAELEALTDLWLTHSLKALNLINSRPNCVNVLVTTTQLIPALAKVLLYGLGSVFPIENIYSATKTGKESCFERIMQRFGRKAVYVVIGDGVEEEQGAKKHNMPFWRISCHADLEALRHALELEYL
Target sequence (Q15475 whole entry, looked up): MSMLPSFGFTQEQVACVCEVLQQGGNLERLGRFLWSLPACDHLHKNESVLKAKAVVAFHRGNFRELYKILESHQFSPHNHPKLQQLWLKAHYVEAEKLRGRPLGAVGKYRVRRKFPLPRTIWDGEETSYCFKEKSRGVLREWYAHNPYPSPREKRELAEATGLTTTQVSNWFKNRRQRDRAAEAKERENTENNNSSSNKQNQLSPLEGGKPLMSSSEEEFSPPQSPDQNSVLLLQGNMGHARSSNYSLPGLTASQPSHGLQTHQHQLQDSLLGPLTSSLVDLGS
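AlphaScreen luminescence read after one hour at 37 °C in darkness. Pin-transferred compounds met GST-Six1 and His-Eya2 protein (5X stock 250 nM/500 nM) plus glutathione donor and Ni-chelate acceptor beads (5X, 50 ug/mL).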
The depositor's hits bear a star; ? = inconclusive; nt = no result given; [ ] = remark or other dose. Unless noted, the call rests on the fitted dose curve; in most records, active means well fitted inhibition curve with a large enough effect; inconclusive means small, poorly fitted or top-dose-only effect; inactive means no such curve, though single readings can be large or run the other way.

SMILES | HP1b chromo inh | G9a block | JMJD2A Tudor | CtBP-E1A blk | BAZ2B inh | Six1-Eya2 blk
Cc1ccc(NC(=O)CC2Nc3cc(C)c(C)cc3NC2=O)c(C)c1 (stereo not drawn) | 18% | -4%[59 µM] | -14% | nt | -1% | nt
COc1cc(NCc2ccc3nc(N)nc(N)c3c2C)cc(OC)c1OC | nt | 10µM* | nt | nt | nt | nt
NC(=O)c1oc2ccccc2c1NC(=O)C1CCCCC1 | 30% | -36% | -20% | 2 | 13% | 3
Cc1ccc2nc(SCC(=O)Nc3c(F)cccc3F)[nH]c2c1 | 36% | -42% | -14% | -4 | -4% | -4
CCOC(=O)CN1C(=O)S/C(=C\c2ccc(-c3ccc(C(=O)O)c(Cl)c3)o2)C1=O | -13% | 50µM* | 79µM* | -12 | ? | -16
CC1=NN(c2ccccc2)C(=O)/C1=C/c1c(O)n(-c2ccc(F)c(Cl)c2)[nH]c1=O | ? | ? | 50µM* | 1 | 35µM* | -14
COCCn1c(SCC(=O)NCCc2ccccc2)nnc1-c1ccco1 | 36% | 45µM* | -8% | -7 | -1% | -6
Cc1ccc(-c2ccc(S(=O)(=O)N3CCCC3)cc2)cc1 | 35% | ? | -4% | 11 | -3% | 10
CS(=O)(=O)N1CCN(c2ccc(NC(=O)c3ccc(-c4ccc(Cl)cc4)o3)cc2)CC1 | 12% | 12% | -22% | 0 | -5% | 4
CC(=O)OCC(=O)N1N=C(c2ccc3ccccc3c2)CC1c1ccccc1 (stereo not drawn) | 26% | -9% | -17% | -1 | -19% | 7
Cc1ccc2nc(Cl)c3cc(C(=O)N4CCCC(C)C4)sc3c2c1 (stereo not drawn) | 60% | 35%[59 µM] | 20% | nt | 2% | nt
Cc1nc2cc(C(=O)O)ccc2n1-c1ccccc1 | 43% | ? | -9% | 4 | 5% | 7
CCOC(=O)C1=C(C)NC(C)=C(C(=O)OCC)C1c1cn(-c2ccccc2)nc1-c1ccco1 | 33% | 2%[12.7 µM] | -6%[11.4 µM] | 8 | -4% | 6
CC(C)(C)NC(=O)CSc1ncnc2c1nnn2Cc1ccccc1Cl | -2% | -32% | 50µM* | 12 | -1% | -4
CCOC(=O)c1c(-c2ccc(C)o2)csc1NC(=O)CSc1nncs1 | ? | 10µM* | 56µM* | -2 | -3% | -8
COCCn1c(=O)c(-c2ccc(Cl)cc2)nc2cnc(N(C)C)nc21 | nt | 13%[0.501 µM] | nt | nt | nt | nt
CC(=O)Nc1nonc1-c1nnc(SCC(=O)Nc2ccc(F)cc2F)n1-c1ccccc1 | 45% | -2%[59 µM] | -13% | nt | -2% | nt
Cc1ccc(CN2CCN(/N=C\C(Br)=C\c3ccccc3)CC2)cc1 | ? | ? | 45µM* | -18 | ? | -12
CCOC(=O)c1sc(N2C(=O)c3oc4ccc(C)cc4c(=O)c3C2c2ccccc2F)nc1C (stereo not drawn) | 36% | 10%[59 µM] | 9% | nt | 2% | nt
COc1cccc(NC(=O)CCC(=O)N2Cc3ccccc3Oc3ncccc32)c1 | 32% | -11%[59 µM] | -13% | nt | 8%[57.1 µM] | nt
O=c1c2ccccc2sn1-c1ccc(S(=O)(=O)N2CCOCC2)cc1 | ? | nt | 50µM* | nt | nt | nt
O=c1[nH]c(-[n+]2ccc3ccccc3c2)c(/C=N/N=C(\[O-])c2ccccc2)s1 | 35% | ? | -9% | -6 | -18% | -12
CCCn1c(SCC(=O)NCCc2ccccc2)nnc1-c1cccnc1 | -2% | 22% | 14% | -6 | 15% | -9
CCn1c2ccccc2c2cc(CN3CCN(Cc4ccccc4Cl)CC3)ccc21 | ? | 3.5µM* | 7.1µM* | nt | 50µM* | nt
Cc1cccc2sc(NC(=O)C3=NN(c4ccccc4)C(=O)CC3)nc12 | 36% | 50µM* | -7% | nt | -3% | -5
SMILES | HP1b chromo inh | G9a block | JMJD2A Tudor | CtBP-E1A blk | BAZ2B inh | Six1-Eya2 blk
CC1CCc2nn(CC(=O)Nc3ccccc3Cl)cc2C1 (stereo not drawn) | 28% | 6%[59 µM] | 4% | nt | -2% | nt
COc1cc2nc(CN3CCC(Cc4ccccc4)CC3)[nH]c(=O)c2cc1OC | 12% | 13% | -17% | 3 | 0% | 6
NS(=O)(=O)c1ccc(N/N=C2/CCCCC2C2CCCCC2)c([N+](=O)[O-])c1 (stereo not drawn) | 32µM* | ? | 28µM* | ? | 10µM* | ?
COc1ccc(O[C@H]2C=C[C@@H](c3ccccc3)O[C@@H]2CO/N=C(\C)CCN2CCCCc3nc(C)c(C)cc32)cc1 | nt | 40µM* | nt | nt | ? | nt
COc1ccc2[nH]c3c(c2c1)CCN1C(=O)N([C@@H](C)C(=O)NC2CC2)C(=O)[C@]31C | -9% | 8% | -20% | -1 | -9%[57.1 µM] | -8
CCCNC(=O)C1CCC(Cn2c(=O)c3sccc3n(CC(=O)N3CCCC3)c2=O)CC1 (stereo not drawn) | 38% | 13%[59 µM] | -9% | nt | -12% | nt
CC(=NNC(=S)N1CC2CCC(CC2)C1)c1cccc(C)n1 | ? | nt | 22µM* | -16 | nt | -88*
CN(Cc1ccccc1)C(=S)Nc1ccc(OC(F)F)cc1 | 33% | -10%[59 µM] | 3% | -9 | 8% | -10
NC(=O)c1ccccc1NC(=O)c1cccc(C(=O)Nc2ccccc2C(N)=O)n1 | 46% | nt | -33% | -76* | nt | -83*
O=C(NC1CCCCCC1)C(=O)NC1CC1 | 46% | nt | -2% | 11 | ? | 8
O=C(Nc1ccc(C(F)(F)F)cc1)c1ccccc1Br | -6% | 2% | 35µM* | 13 | 0% | 22
COc1cc2c(cc1OC)C(c1ccccc1)N(C(=O)CCl)CC2 (stereo not drawn) | 29% | -7%[59 µM] | -13% | 2 | 7% | 0
COc1ccc(C(=O)NC(=S)NNC(=O)c2ccc3ccccc3n2)cc1 | -23% | 13µM* | 50µM* | -82* | 79µM* | -86*
O=C1ON=C(c2ccccc2)/C1=C/c1ccc(-c2ccccc2[N+](=O)[O-])o1 | 50µM* | 7.1µM* | 28µM* | 11 | 22µM* | 5
Cc1nc2c(c(C)nn2-c2ccccc2)c(C)c1CCC(=O)Nc1ccc(F)cc1 | 44% | 14%[59 µM] | 0% | nt | -12% | nt
CCCc1cc(C(=O)Nc2c(C)nn(Cc3ccc(Cl)c(Cl)c3)c2C)no1 | 31% | 3%[59 µM] | -5% | nt | 5% | nt
O=C(CSc1nc2c([nH]c3ccccc32)c(=O)n1-c1ccccc1)N1CCCc2ccccc21 | 11%[57 µM] | 3%[59 µM] | -6% | nt | 1% | nt
O=C(O)CCCCCN1C(=O)/C(=C/c2ccncc2)SC1=S | 19% | 79µM* | -6% | 1 | -21% | -6
C#CCOCCOCCOCCNc1nc(N2CCN(C(=O)C([C@@H](C)CC)n3cc(C(N)CC(C)C)nn3)CC2)nc(N2CCN(C(=O)[C@H](CCC(=O)O)n3cc(C(N)Cc4ccc(O)cc4)nn3)CC2)n1 (stereo partly drawn) | 55% | ? | 79µM* | -11 | ? | -11
Cc1ccc(CC2CC(=O)N(c3nc4ccccc4s3)C2=O)cc1 (stereo not drawn) | 32% | -19% | -4% | nt | -14% | 4
